Measured values as given in the supplement of paper PMC12494721.
Where a name gives a salt, the structure may show the parent alone.

Columns and labels:
Conditions in all cases: incubation time: 27 h, anaerobic, 37 °C;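 for the amine columns active = adjusted P below 0.05 in both replicates with a change the same way and a mean fold change under 0.8 or over 1.25; inactive = the rest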
[1] = tested on: Clostridium sporogenes DSM 1664; assay: growth (OD595) fold change vs plate DMSO controls (fold change (ratio)); higher = more growth
Method in brief: (§1)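 Anaerobic 27 h, 37 °C mGAM 96-well cultures were shaken, then read for absorbance at 595 nm. Values were blank-subtracted and corrected for compound background using 20 µM compound solutions in water. A calibration factor of 5 converted them to OD. Growth is the fold change versus the median of plate DMSO controls. Fold changes above 1.5 were set to NA, and values are the mean of 2 biological replicates.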

Escherichia coli IAI1 [2] = assay: as above
Method in brief: as §1

[3] = tested on: Klebsiella aerogenes DSM 30053; assay: as above
Method in brief: as §1

[4] = tested on: Ruminococcus gnavus DSM 108212; assay: as above
Method in brief: as §1

[5] = tested on: Klebsiella aerogenes DSM 30053; assay: fold change of Histamine concentration vs plate DMSO controls (fold change (ratio)); higher = more amine produced, active = hit call of the paper (significant change in both replicates, either direction)
Method in brief: (§2)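 Anaerobic mGAM cultures of four gut bacterial strains were grown at 37 °C for 27 h in 80 µL wells, starting at OD 0.1 before 1:1 dilution. Compounds were at 20 µM final (sweeteners 50 µM). Whole cultures were extracted with cold acetonitrile/methanol containing 0.1% formic acid and centrifuged. Amines were quantified by LC–triple-quadrupole MS (dynamic MRM) against external calibration curves and drift-corrected within batch. Each value is the fold change versus plate DMSO controls, averaged over 2 biological replicates.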

[6] = tested on: Clostridium sporogenes DSM 1664; assay: fold change of Tryptamine concentration vs plate DMSO controls (fold change (ratio)); higher = more amine produced, active = hit call of the paper (significant change in both replicates, either direction)
Method in brief: as §2

[7] = tested on: Ruminococcus gnavus DSM 108212; assay: as above
Method in brief: as §2

Escherichia coli IAI1 [8] = assay: fold change of Putrescine concentration vs plate DMSO controls (fold change (ratio)); higher = more amine produced, active = hit call of the paper (significant change in both replicates, either direction)
Method in brief: as §2

[9] = tested on: Klebsiella aerogenes DSM 30053; assay: as above
Method in brief: as §2

Escherichia coli IAI1 [10] = assay: fold change of Cadaverine concentration vs plate DMSO controls (fold change (ratio)); higher = more amine produced, active = hit call of the paper (significant change in both replicates, either direction)
Method in brief: as §2

[11] = tested on: Klebsiella aerogenes DSM 30053; assay: as above
Method in brief: as §2

[12] = tested on: Ruminococcus gnavus DSM 108212; assay: fold change of 2-Phenylethylamine concentration vs plate DMSO controls (fold change (ratio)); higher = more amine produced, active = hit call of the paper (significant change in both replicates, either direction)
Method in brief: as §2

Compound	growth [1]	growth (Escherichia coli IAI1 [2])	growth [3]	growth [4]	fold change of Histamine concentration [5]	fold change of Tryptamine concentration [6]	fold change of Tryptamine concentration [7]	fold change of Putrescine concentration (Escherichia coli IAI1 [8])	fold change of Putrescine concentration [9]	fold change of Cadaverine concentration (Escherichia coli IAI1 [10])	fold change of Cadaverine concentration [11]	fold change of 2-Phenylethylamine concentration [12]
CC(=O)Nc1c(I)c(C(=O)N[C@H]2C(O)O[C@H](CO)[C@@H](O)[C@@H]2O)c(I)c(N(C)C(C)=O)c1I (some centres undefined) [Metrizamide] (20 µM)	1.03	1.22	1.04	0.799	0.994 (inactive)	1.05 (inactive)	1.06 (inactive)	1.22 (inactive)	0.994 (inactive)	0.971 (inactive)	1 (inactive)	1.08 (inactive)
C=CC[N@@+]12CC[C@@]34c5ccccc5N5/C=C6/[C@H]7C[C@H]8[C@@]9(CC[N@@+]8(CC=C)C/C7=C/CO)c7ccccc7N(/C=C(/[C@@H](C[C@@H]31)/C(=C\CO)C2)[C@H]54)[C@@H]69 [Alcuronium chloride] (20 µM)	1.09	0.982	1.01	1.26	1.04 (inactive)	1.03 (inactive)	1.05 (inactive)	1.12 (inactive)	0.99 (inactive)	0.915 (inactive)	1.02 (inactive)	1.07 (inactive)
CC1(C)O[C@@H]2C[C@H]3[C@@H]4C[C@H](F)C5=CC(=O)CC[C@]5(C)[C@H]4[C@@H](O)C[C@]3(C)[C@]2(C(=O)CO)O1 [Flurandrenolide] (20 µM)	0.993	1.15	0.987	1.27	0.982 (inactive)	1.08 (inactive)	1.16 (inactive)	1.18 (inactive)	0.966 (inactive)	0.954 (inactive)	1.04 (inactive)	1.33 (inactive)
CCOC(=O)[C@H](CCc1ccccc1)N[C@@H](C)C(=O)N1CCC[C@H]1C(=O)O [Enalapril maleate] (20 µM)	1.07	1.07	1.05	1.15	0.936 (inactive)	1 (inactive)	1.09 (inactive)	1.03 (inactive)	0.959 (inactive)	0.967 (inactive)	1.02 (inactive)	1.1 (inactive)
N=C(N)NC(=O)Cc1c(Cl)cccc1Cl [Guanfacine hydrochloride] (20 µM)	0.939	0.961	1.03	0.811	0.903 (inactive)	0.953 (inactive)	1.01 (inactive)	1.02 (inactive)	0.99 (inactive)	1.01 (inactive)	1.01 (inactive)	1.02 (inactive)
CN(C/C=C/C#CC(C)(C)C)Cc1cccc2ccccc12 [Terbinafine] (20 µM)	1.03	1.2	0.972	0.896	1.07 (inactive)	1.01 (inactive)	0.97 (inactive)	1.21 (inactive)	1.01 (inactive)	0.987 (inactive)	0.989 (inactive)	1.02 (inactive)
Cc1cccc(N(C)C(=S)Oc2ccc3ccccc3c2)c1 [Tolnaftate] (20 µM)	1.02	0.997	0.984	0.839	0.984 (inactive)	1.04 (inactive)	1.06 (inactive)	1.04 (inactive)	1.01 (inactive)	1 (inactive)	1 (inactive)	1.04 (inactive)
C[C@]12C=CC(=O)C=C1CC[C@@H]1[C@@H]2C(=O)C[C@@]2(C)[C@H]1CC[C@]2(O)C(=O)CO [Prednisone] (20 µM)	1.04	1.05	1.08	1.1	0.861 (inactive)	1.04 (inactive)	1.04 (inactive)	1.07 (inactive)	0.941 (inactive)	1.08 (inactive)	1.02 (inactive)	1.02 (inactive)
O=C(O)COC(=O)Cc1ccccc1Nc1c(Cl)cccc1Cl [Aceclofenac] (20 µM)	1.1	1.11	1.14	0.993	0.97 (inactive)	0.959 (inactive)	0.984 (inactive)	1.08 (inactive)	1.01 (inactive)	0.962 (inactive)	1.01 (inactive)	1.05 (inactive)
CC1CC(OC(=O)C(O)c2ccccc2)CC(C)(C)C1 (centres undefined) [Cyclandelate] (20 µM)	0.937	1.02	1.04	1.02	0.997 (inactive)	1.04 (inactive)	1.03 (inactive)	0.959 (inactive)	1.02 (inactive)	1.02 (inactive)	1.01 (inactive)	1.03 (inactive)
CN1CCc2cccc3c2[C@H]1Cc1ccc(O)c(O)c1-3 [R(-) Apomorphine hydrochloride hemihydrate] (20 µM)	1.05	1.03	1.05	1.17	1.02 (inactive)	0.988 (inactive)	0.997 (inactive)	0.98 (inactive)	0.978 (inactive)	1.04 (inactive)	0.992 (inactive)	1.01 (inactive)
Cn1c(=O)c2c(ncn2CC(O)CO)n(C)c1=O (centres undefined) [Diprophylline] (20 µM)	0.915	1.02	0.992	0.783	1.03 (inactive)	0.964 (inactive)	0.971 (inactive)	1.02 (inactive)	1.01 (inactive)	0.98 (inactive)	1 (inactive)	0.99 (inactive)
